# Measured values from PubChem BioAssay (NCI).
# This is part of a sample that, as a whole, favours compounds with a hit. Of some 83,000 tested, about 20% had one in any assay.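 Percent growth is the endpoint: 0 to 100 indicates growth inhibition (40 means 60% inhibition), 0 means no net growth, and negative values indicate cell death.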 The source made the active and inactive calls. The calls were made as follows: active = growth percent below 10; inactive = the rest.
# Test system: RPMI-8226 leukemia
# Assay: NCI-60 one-dose screen, 48 h (100 = growth as untreated, 0 = no growth, -100 = all killed)
# Settings: 10 µM unless noted
row,SMILES,growth
1,Cc1cc(C)n(C(=O)c2nn(-c3ccc(Cl)cc3)cc2O)n1,-0.413% (active)
2,COc1ccc(-c2nn(-c3ccccc3)cc2/C=C2\SC(=S)N(CCc3ccc(O)cc3)C2=O)cc1,70.2% (inactive)
3,CCN(CC)c1ccc(CN(CC(=O)c2ccc(Cl)c(Cl)c2)Cc2ccccc2)cc1,101% (inactive)

# Test system: OVCAR-8 ovarian
# Assay: as above
# Settings: 10 µM unless noted
row,SMILES,growth
1,C=C1c2c(C)nn(-c3ccc(C#CCOC4OC(CO)C(O)C(O)C4O)cc3)c2N(C)C23C[C@H]1C1(C)c4c(C)nn(-c5ccc(C#CCOC6OC(CO)C(O)C(O)C6O)cc5)c4N(C)C(C)(C[C@H]12)C3 (stereo partly drawn),12% (inactive)
2,[O-]/[N+](=C\C=C\c1ccccc1)c1ccccc1,121% (inactive)
3,CN1CCN(Cc2ccc(NC(=O)c3[nH]ncc3Nc3ccnc4ccnn34)cc2)CC1,61.8% (inactive)
4,CCCOc1ccc2c(c1)CC[C@@H]1[C@@H]2CC[C@@]2(C)[C@H]1CC[C@]2(C)O,74% (inactive)
5,COc1ccc(C2=NN(C(=O)c3cc(OC)c(OC)c(OC)c3)C(c3ccc(C#N)cc3)C2)cc1OC (stereo not drawn),32.8% (inactive)
6,CO[C@H]1CC(O[C@@H]2/C(C)=C/C[C@@H]3C[C@@H](C[C@]4(CC[C@H](C)[C@@H](C5CCCCC5)O4)O3)OC(=O)[C@@H]3C=C(C)/C(=N/O)[C@H]4OC/C(=C\C=C\[C@@H]2C)[C@]43O)O[C@@H](C)C1O (stereo partly drawn),-51.3% (active)
7,O=C1CC(C(F)(F)F)=NN1C(=O)c1nn(-c2ccc(Cl)cc2)cc1O,71.9% (inactive)
8,CCCCc1nc(Cl)c(CO)n1Cc1ccc(-c2ccccc2-c2nn[nH]n2)cc1,103% (inactive)
9,CN(C)c1ccc2[nH]c3c(C(N)=O)cc(=O)c(=O)c=3oc2c1,25.4% (inactive)
10,CCC1(c2ccccc2)Oc2ccccc2-n2c(C#N)c3ccccc3c2C1=O (stereo not drawn),98.4% (inactive)
11,O=C1Nc2ccc(F)cc2/C1=C/c1nc(-c2ccc(F)cc2)n2ccccc12,97.7% (inactive)
12,COc1cc(C(=O)/C=C/c2cccnc2Nc2ccccc2)cc(OC)c1OC,-31.3% (active)
13,Fc1ccc([C@@H]2CCNC[C@H]2COc2ccc3c(c2)OCO3)cc1,95.9% (inactive)
14,CCCc1nn(C)c2c(=O)[nH]c(-c3cc(S(=O)(=O)N4CCN(C)CC4)ccc3OCC)nc12,109% (inactive)
15,COc1ccc(-c2cc(Cc3cccs3)c(=O)n(Cn3cncn3)n2)cc1,92.9% (inactive)
16,CC[N+](CC)(CCOCCOCC[N+](CC)(CC)Cc1ccc([N+](=O)[O-])cc1)Cc1ccc([N+](=O)[O-])cc1,103% (inactive)
17,S=C1SCN(Cc2ccccc2)CN1Cc1ccco1,89.1% (inactive)
18,O=C(CSc1nc2c(n1Nc1ccccc1)-c1ccccc1SC2)Nc1nc(-c2ccc(Cl)cc2)cs1,57.3% (inactive)
19,C=C(C)[C@@H]1C/C=C(/C=O)CC[C@@H]2O[C@@]2(C)CC/C=C(\C)CC1,105% (inactive)
20,CC[C@@H]1OC(=O)[C@H](C)[C@@H](O[C@H]2C[C@@](C)(OC)[C@@H](O)[C@H](C)O2)[C@H](C)[C@@H](O[C@@H]2O[C@H](C)C[C@H](N(C)C)[C@H]2O)[C@](C)(O)C[C@@H](C)[C@@H]2N[C@@H](COCCOC)O[C@H]([C@H]2C)[C@]1(C)O,102% (inactive)
21,C[n+]1c2ccccc2c(Nc2ccc(N3CCCCC3)cc2)c2[nH]c3ccccc3c21,-87.4% (active)
22,Nc1ccc2c(c1)/C(=N/O)c1cc([N+](=O)[O-])ccc1-2,87% (inactive)
23,COc1cc(/C=C/c2nnc(-c3cc(-c4ccccc4)n[nH]3)o2)cc(OC)c1OC,80.8% (inactive)
24,O=C(O)c1ccc(NC(=O)c2ccc(Nc3ccnc(C(F)(F)F)c3)cc2)cc1,102% (inactive)
25,Cc1c(C(N)=O)sc2ncn(Cc3ccccc3)c(=O)c12,110% (inactive)
26,C[C@@H]1CC[C@H]2[C@@H](C)C(O)O[C@@H]3O[C@]4(C)CC[C@@H]1[C@]32OO4 (stereo partly drawn),19.2% (inactive)
27,Cn1c(=O)c2c(nc(Br)n2CCC(=O)Nc2ccc(F)cc2)n(C)c1=O,100% (inactive)
28,N=C(N)/N=C(\CCc1nc2ccccc2[nH]1)c1nc2ccccc2[nH]1,105% (inactive)
29,CCOc1cccc(C2CC(=O)Nc3cc4c(cc32)OCO4)c1 (stereo not drawn),89% (inactive)
30,COc1ccc(C2=NNC(c3cc(Cc4ccc(O)c(C5CC(c6ccc(OC)cc6)=NN5)c4)ccc3O)C2)cc1 (stereo not drawn),28.8% (inactive)
